{"source": "paper PMC7862700", "about": "“An all-to-all approach to the identification of sequence-specific readers for epigenetic DNA modifications on cytosine”", "test_in_all_cases": "DAPPL (digital affinity profiling via proximity ligation, sequencing); 10 mM Tris-HCl pH 7.5, 50 mM NaCl, 1 mM DTT, 4% glycerol, room temperature, 30 min; GST-TFs on glutathione beads, 16-mer random dsDNA library, 0.1% formaldehyde crosslink after washing; high values mean tight binding", "conditions_in_all_cases": "protein: recombinant; tags: N-terminal GST; dsDNA, one strand shown", "key": {"[1]": {"biological_target": "T1, FLI1 (Homo sapiens, UniProt Q01543 1-452)", "T1 sequence": "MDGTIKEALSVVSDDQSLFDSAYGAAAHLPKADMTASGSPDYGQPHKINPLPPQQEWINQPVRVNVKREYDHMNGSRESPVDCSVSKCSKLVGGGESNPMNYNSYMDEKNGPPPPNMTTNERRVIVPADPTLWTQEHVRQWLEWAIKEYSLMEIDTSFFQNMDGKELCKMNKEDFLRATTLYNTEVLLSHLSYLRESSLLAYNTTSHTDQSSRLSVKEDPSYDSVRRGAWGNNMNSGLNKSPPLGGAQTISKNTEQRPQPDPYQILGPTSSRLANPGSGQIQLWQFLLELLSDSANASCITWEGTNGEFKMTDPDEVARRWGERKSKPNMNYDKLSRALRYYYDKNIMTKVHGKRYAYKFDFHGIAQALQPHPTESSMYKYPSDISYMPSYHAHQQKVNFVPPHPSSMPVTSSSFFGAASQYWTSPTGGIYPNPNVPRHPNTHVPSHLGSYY", "how_it_was_run": "(§1)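 Yeast served to express human transcription factors as GST fusions, which were then captured on glutathione beads and labelled with DNA barcodes. Pooled with a tag-only sample, they were incubated with 200 nmole of a 16-mer random double-stranded DNA library for 30 min at room temperature in Tris/NaCl/DTT/glycerol buffer, washed, crosslinked with 0.1% formaldehyde, ligated by proximity, amplified by PCR and sequenced. Dividing each hexamer's read frequency for a factor by its frequency for the tag-only sample gives the binding signal.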"}, "[2]": {"biological_target": "T2, ELK1 (Homo sapiens, UniProt P19419 1-428)", "T2 sequence": "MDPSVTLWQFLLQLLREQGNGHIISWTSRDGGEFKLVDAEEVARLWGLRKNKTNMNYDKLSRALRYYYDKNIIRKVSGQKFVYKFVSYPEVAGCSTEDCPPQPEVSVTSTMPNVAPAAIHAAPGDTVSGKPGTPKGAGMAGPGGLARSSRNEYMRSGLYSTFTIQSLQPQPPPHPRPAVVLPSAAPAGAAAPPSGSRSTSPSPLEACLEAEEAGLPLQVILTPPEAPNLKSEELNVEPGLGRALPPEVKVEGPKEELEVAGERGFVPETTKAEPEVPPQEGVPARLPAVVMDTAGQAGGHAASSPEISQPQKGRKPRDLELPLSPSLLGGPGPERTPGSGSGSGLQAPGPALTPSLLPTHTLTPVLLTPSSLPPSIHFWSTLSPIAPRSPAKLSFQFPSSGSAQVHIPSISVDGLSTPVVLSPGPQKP", "how_it_was_run": "as §1"}, "[3]": {"biological_target": "T3, GABPA (Homo sapiens, UniProt Q06546 1-454)", "T3 sequence": "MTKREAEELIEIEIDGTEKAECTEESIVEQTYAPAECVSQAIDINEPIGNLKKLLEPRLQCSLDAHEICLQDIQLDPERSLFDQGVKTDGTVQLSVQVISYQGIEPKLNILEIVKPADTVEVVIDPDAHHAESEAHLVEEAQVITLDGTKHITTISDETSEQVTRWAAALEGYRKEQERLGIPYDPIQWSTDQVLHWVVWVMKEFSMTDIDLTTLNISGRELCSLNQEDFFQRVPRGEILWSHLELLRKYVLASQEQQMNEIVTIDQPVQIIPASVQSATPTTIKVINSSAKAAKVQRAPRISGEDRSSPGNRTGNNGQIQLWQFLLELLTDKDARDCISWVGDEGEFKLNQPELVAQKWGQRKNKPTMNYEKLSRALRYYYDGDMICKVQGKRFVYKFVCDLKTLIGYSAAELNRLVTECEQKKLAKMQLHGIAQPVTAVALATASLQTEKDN", "how_it_was_run": "as §1"}, "[4]": {"biological_target": "T4, ERG (Homo sapiens, UniProt P11308 1-479)", "T4 sequence": "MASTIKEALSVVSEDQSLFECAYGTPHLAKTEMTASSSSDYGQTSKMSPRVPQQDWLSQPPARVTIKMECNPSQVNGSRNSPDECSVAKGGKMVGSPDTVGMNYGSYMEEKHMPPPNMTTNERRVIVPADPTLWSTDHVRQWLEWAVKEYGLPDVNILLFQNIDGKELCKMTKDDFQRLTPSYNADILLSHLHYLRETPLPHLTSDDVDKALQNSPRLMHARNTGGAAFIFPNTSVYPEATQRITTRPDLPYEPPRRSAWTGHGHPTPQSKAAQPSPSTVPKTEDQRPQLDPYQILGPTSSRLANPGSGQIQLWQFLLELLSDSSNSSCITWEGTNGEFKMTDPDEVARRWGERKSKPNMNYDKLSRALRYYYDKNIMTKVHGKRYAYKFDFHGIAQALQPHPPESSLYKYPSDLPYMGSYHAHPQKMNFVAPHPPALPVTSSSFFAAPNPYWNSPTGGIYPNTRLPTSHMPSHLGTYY", "how_it_was_run": "as §1"}, "[5]": {"biological_target": "ELF1 (Homo sapiens, UniProt P32519 1-619)", "sequence (P32519 whole entry)": "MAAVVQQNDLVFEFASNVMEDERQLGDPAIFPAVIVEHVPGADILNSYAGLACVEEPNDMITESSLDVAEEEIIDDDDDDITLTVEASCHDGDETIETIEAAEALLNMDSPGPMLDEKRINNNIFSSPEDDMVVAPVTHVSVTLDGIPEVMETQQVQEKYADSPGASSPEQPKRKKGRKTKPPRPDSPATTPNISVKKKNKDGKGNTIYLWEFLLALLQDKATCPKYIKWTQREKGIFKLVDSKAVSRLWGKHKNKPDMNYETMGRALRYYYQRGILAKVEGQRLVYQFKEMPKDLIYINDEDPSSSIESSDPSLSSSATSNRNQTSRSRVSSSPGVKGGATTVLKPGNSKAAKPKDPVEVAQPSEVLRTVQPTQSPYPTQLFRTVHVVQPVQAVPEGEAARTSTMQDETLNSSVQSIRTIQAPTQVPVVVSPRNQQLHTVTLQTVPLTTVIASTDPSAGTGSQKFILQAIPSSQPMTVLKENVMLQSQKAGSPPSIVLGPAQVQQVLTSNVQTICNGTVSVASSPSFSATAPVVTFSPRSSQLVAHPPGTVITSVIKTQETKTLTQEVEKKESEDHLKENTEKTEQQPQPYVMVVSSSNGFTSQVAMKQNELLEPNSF", "how_it_was_run": "as §1"}, "[6]": {"biological_target": "T5, EHF (Homo sapiens, UniProt Q9NZC4 1-300)", "T5 sequence": "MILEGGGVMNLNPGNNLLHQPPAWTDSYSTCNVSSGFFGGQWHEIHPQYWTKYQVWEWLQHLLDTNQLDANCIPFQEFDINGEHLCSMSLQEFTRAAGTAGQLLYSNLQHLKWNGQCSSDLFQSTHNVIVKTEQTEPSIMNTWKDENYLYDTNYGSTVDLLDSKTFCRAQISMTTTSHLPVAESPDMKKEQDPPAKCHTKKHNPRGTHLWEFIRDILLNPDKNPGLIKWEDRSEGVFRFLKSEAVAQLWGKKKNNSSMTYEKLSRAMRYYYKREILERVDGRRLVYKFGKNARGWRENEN", "how_it_was_run": "as §1"}, "[7]": {"biological_target": "SPI1 (Homo sapiens, UniProt P17947 1-270)", "how_it_was_run": "as §1"}, "[8]": {"biological_target": "SPIB (Homo sapiens, UniProt Q01892 1-262)", "sequence (Q01892 whole entry)": "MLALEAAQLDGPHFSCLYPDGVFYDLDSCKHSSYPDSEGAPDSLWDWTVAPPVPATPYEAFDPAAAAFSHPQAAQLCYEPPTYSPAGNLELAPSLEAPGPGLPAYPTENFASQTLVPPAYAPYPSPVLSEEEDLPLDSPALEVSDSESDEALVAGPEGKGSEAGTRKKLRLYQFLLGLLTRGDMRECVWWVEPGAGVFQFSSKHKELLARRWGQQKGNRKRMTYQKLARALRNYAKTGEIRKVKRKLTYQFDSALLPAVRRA", "how_it_was_run": "as §1"}, "[9]": {"biological_target": "T6, ELK3 (Homo sapiens, UniProt P41970 1-407)", "T6 sequence": "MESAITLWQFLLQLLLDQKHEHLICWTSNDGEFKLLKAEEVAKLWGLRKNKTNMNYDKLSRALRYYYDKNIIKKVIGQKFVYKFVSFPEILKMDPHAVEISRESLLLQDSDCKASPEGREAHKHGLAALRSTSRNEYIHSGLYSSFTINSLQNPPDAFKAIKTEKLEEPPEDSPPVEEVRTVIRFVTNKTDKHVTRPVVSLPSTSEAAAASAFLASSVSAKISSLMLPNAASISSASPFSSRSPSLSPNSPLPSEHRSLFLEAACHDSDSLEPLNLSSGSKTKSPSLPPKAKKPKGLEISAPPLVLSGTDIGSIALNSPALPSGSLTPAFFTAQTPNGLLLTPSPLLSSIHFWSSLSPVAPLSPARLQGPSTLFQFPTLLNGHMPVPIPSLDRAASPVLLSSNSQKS", "how_it_was_run": "as §1"}}, "data": [{"sequence": "ATCTTG", "values": [{"measurement": "binding signal", "setting": "[1]", "result": "1.35 fold enrichment (6-mer frequency, TF over GST control)"}, {"measurement": "binding signal", "setting": "[2]", "result": "1.38 fold enrichment (6-mer frequency, TF over GST control)"}, {"measurement": "binding signal", "setting": "[3]", "result": "1.27 fold enrichment (6-mer frequency, TF over GST control)"}, {"measurement": "binding signal", "setting": "[4]", "result": "1.39 fold enrichment (6-mer frequency, TF over GST control)"}, {"measurement": "binding signal", "setting": "[5]", "result": "1.33 fold enrichment (6-mer frequency, TF over GST control)"}, {"measurement": "binding signal", "setting": "[6]", "result": "1.35 fold enrichment (6-mer frequency, TF over GST control)"}, {"measurement": "binding signal", "setting": "[7]", "result": "1.3 fold enrichment (6-mer frequency, TF over GST control)"}, {"measurement": "binding signal", "setting": "[8]", "result": "1.31 fold enrichment (6-mer frequency, TF over GST control)"}, {"measurement": "binding signal", "setting": "[9]", "result": "1.41 fold enrichment (6-mer frequency, TF over GST control)"}]}]}
